# Measured values from PubChem BioAssay (NCI).
# The panel holds about 79,000 compounds, 15% with a hit somewhere; the sample as a whole holds those more often. A number with no mark means an inactive call. Active and inactive are the calls of the source. Cut-off read from the data, not from the text of the source: active = growth inhibition above about 70%; inactive = the rest.
# Legend:
# [1] = NCI Yeast Anticancer Drug Screen. Data for the sgs1 strain (AID 173);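 note: 0% = growth of vehicle-only control cultures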; conditions: S. cerevisiae sgs1 mutant, hits give high values
# How it was run: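 Treat defined-mutant yeast with compound; measure growth; calculate inhibition relative to vehicle-treated cells.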
# [2] = NCI Yeast Anticancer Drug Screen. Data for the mlh1 rad18 strain (AID 175); conditions: S. cerevisiae mlh1 rad18 strain growth inhibition, hits give high values
# How it was run: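 Test agents were incubated with a yeast strain of defined genotype (DNA damage repair defect). Inhibition of growth was derived by comparison with vehicle-exposed cultures.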
# [3] = NCI Yeast Anticancer Drug Screen. Data for the rad18 strain (AID 177); conditions: S. cerevisiae rad18 mutant growth inhibition, hits give high values
# How it was run: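 A genetically defined yeast mutant impaired in DNA damage repair was treated with test compounds, then its growth was measured against cultures receiving vehicle alone.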
# [4] = NCI Yeast Anticancer Drug Screen. Data for the wt1 strain (AID 149);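 note: 0% = growth of vehicle-treated wt1 cultures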; conditions: S. cerevisiae wt1 strain (SPY 50644) growth inhibition, hits give high values
# How it was run: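 Growth inhibition read against vehicle controls after compound exposure of the wt1 yeast strain.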
# [5] = NCI Yeast Anticancer Drug Screen. Data for the rad50EPP+ strain (AID 151);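 note: 0% = growth of vehicle-treated control cultures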; conditions: S. cerevisiae rad50 mutant strain, hits give high values
# How it was run: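 Exposing the rad50EPP+ strain to each compound, growth was compared with vehicle-only cultures to give inhibition.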
# [6] = NCI Yeast Anticancer Drug Screen. Data for the rad50 strain (AID 155);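 note: 0% = growth of vehicle-only cultures of the same strain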; conditions: S. cerevisiae rad50 strain growth inhibition, hits give high values
# How it was run: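 Readout: growth inhibition relative to vehicle-treated cultures. Compound exposure was carried out in a genetically defined yeast strain deficient in DNA damage repair.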
# [7] = NCI Yeast Anticancer Drug Screen. Data for the mec2-1 strain (AID 157); conditions: S. cerevisiae mec2-1 strain, hits give high values
# How it was run: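 Readout is yeast growth inhibition, normalised to vehicle-treated controls, in the mec2-1 strain exposed to compound.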
# [8] = NCI Yeast Anticancer Drug Screen. Data for the rad14 strain (AID 159);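 note: 0% = growth of vehicle-treated control cultures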; conditions: S. cerevisiae rad14 strain growth inhibition, hits give high values
# How it was run: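 Growth inhibition vs vehicle controls; genetically altered yeast strain (DNA damage repair defect) treated with test compounds.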
# [9] = NCI Yeast Anticancer Drug Screen. Data for the sgs1 mgt1 strain (AID 161);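 note: 0% = growth of cultures given vehicle only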; conditions: S. cerevisiae sgs1 mgt1 strain, hits give high values
# How it was run: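 This yeast growth screen uses a strain with defined DNA-repair lesions; compound-treated growth is compared with vehicle-treated growth.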
# [10] = NCI Yeast Anticancer Drug Screen. Data for the CLN2oe strain (AID 163);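 note: 0% = growth of vehicle-only control cultures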; conditions: S. cerevisiae CLN2oe strain, hits give high values
# How it was run: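 Values reflect how much compound exposure reduced yeast growth, referenced to vehicle-exposed cells. Assay organism is a strain with a defined genetic change affecting cell-cycle control.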
# [11] = NCI Yeast Anticancer Drug Screen. Data for the cln2 rad14 strain (AID 165);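 note: 0% = growth equal to vehicle treated cultures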; conditions: S. cerevisiae cln2 rad14 strain, hits give high values
# How it was run: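 Relative to vehicle controls, growth inhibition of compound-treated cln2 rad14 yeast was recorded.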
# [12] = NCI Yeast Anticancer Drug Screen. Data for the bub3 strain (AID 167); conditions: S. cerevisiae bub3 mutant strain, hits give high values
# How it was run: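 Readout: yeast growth inhibition, expressed relative to vehicle-only wells. The test organism is a mutant strain from a panel with lesions in DNA repair or checkpoint genes.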
# [13] = NCI Yeast Anticancer Drug Screen. Data for the wt2 strain (AID 169);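 note: 0% = growth of vehicle-treated yeast cultures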; conditions: S. cerevisiae wt2 strain growth inhibition, hits give high values
# How it was run: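 Values express reduction in yeast growth under compound treatment, referenced to vehicle-treated cells.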
# [14] = NCI Yeast Anticancer Drug Screen. Data for the mlh1 strain (AID 171);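 note: 0% = growth of vehicle-treated control cultures of the same strain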; conditions: S. cerevisiae mlh1 strain growth inhibition, hits give high values
# How it was run: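 Steps: expose the defined-mutant yeast strain to compound; expose a parallel culture to vehicle; measure growth; express compound effect as inhibition relative to the vehicle culture.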
# [15] = at 5.0 µM (retest, dose inferred, filed as 0.5)
# [16] = at 50.0 µM (retest, dose inferred, filed as 5.0)
compound,measurement,setting,value
CCCCCCCCCCCCCC[N+](C)(CC(=O)[O-])Cc1ccccc1 (stereo not drawn),growth inhibition,[1]; at 33.0 µM,99% (active)
same,growth inhibition,[1]; at 100.0 µM,99% (active)
same,growth inhibition,[2]; [15],1%
same,growth inhibition,[2]; [16],99% (active)
same,growth inhibition,[2]; at 50.0 µM,99.1% (active)
same,growth inhibition,[3]; at 1.2 µM,3%
same,growth inhibition,[3]; at 3.7 µM,23%
same,growth inhibition,[3]; at 11.0 µM,99% (active)
same,growth inhibition,[3]; at 33.0 µM,99% (active)
same,growth inhibition,[3]; at 100.0 µM,99% (active)
CSC1=NNC(SC)=NN1,growth inhibition,[4]; at 1.2 µM,-7%
same,growth inhibition,[4]; at 3.7 µM,-9%
same,growth inhibition,[4]; at 11.0 µM,-6%
same,growth inhibition,[4]; at 33.0 µM,51%
same,growth inhibition,[4]; at 100.0 µM,99% (active)
same,growth inhibition,[5]; at 1.2 µM,-4%
same,growth inhibition,[5]; at 3.7 µM,-9%
same,growth inhibition,[5]; at 11.0 µM,0%
same,growth inhibition,[5]; at 33.0 µM,55%
same,growth inhibition,[5]; at 100.0 µM,98% (active)
same,growth inhibition,[6]; at 1.2 µM,-4%
same,growth inhibition,[6]; at 3.7 µM,0%
same,growth inhibition,[6]; [15],49%
same,growth inhibition,[6]; at 11.0 µM,15%
same,growth inhibition,[6]; at 33.0 µM,66%
same,growth inhibition,[6]; [16],41%
same,growth inhibition,[6]; at 50.0 µM,59.9%
same,growth inhibition,[6]; at 100.0 µM,97% (active)
same,growth inhibition,[7]; at 1.2 µM,-4%
same,growth inhibition,[7]; at 3.7 µM,-22%
same,growth inhibition,[7]; [15],44%
same,growth inhibition,[7]; at 11.0 µM,15%
same,growth inhibition,[7]; at 33.0 µM,89% (active)
same,growth inhibition,[7]; [16],41%
same,growth inhibition,[7]; at 50.0 µM,44.4%
same,growth inhibition,[7]; at 100.0 µM,99% (active)
same,growth inhibition,[8]; at 1.2 µM,-16%
same,growth inhibition,[8]; at 3.7 µM,-4%
same,growth inhibition,[8]; at 11.0 µM,36%
same,growth inhibition,[8]; at 33.0 µM,87% (active)
same,growth inhibition,[8]; at 100.0 µM,98% (active)
same,growth inhibition,[9]; [15],-1%
same,growth inhibition,[9]; [16],100% (active)
same,growth inhibition,[9]; at 50.0 µM,58.5%
same,growth inhibition,[10]; at 1.2 µM,-8%
same,growth inhibition,[10]; at 3.7 µM,17%
same,growth inhibition,[10]; at 11.0 µM,15%
same,growth inhibition,[10]; at 33.0 µM,46%
same,growth inhibition,[10]; at 100.0 µM,99% (active)
same,growth inhibition,[11]; [15],61%
same,growth inhibition,[11]; [16],99% (active)
same,growth inhibition,[11]; at 50.0 µM,30.9%
same,growth inhibition,[12]; at 1.2 µM,-12%
same,growth inhibition,[12]; at 3.7 µM,6%
same,growth inhibition,[12]; [15],45%
same,growth inhibition,[12]; at 11.0 µM,54%
same,growth inhibition,[12]; at 33.0 µM,89% (active)
same,growth inhibition,[12]; [16],99% (active)
same,growth inhibition,[12]; at 50.0 µM,68.8%
same,growth inhibition,[12]; at 100.0 µM,99% (active)
same,growth inhibition,[13]; at 1.2 µM,-2%
same,growth inhibition,[13]; at 3.7 µM,1%
same,growth inhibition,[13]; at 11.0 µM,4%
same,growth inhibition,[13]; at 33.0 µM,61%
same,growth inhibition,[13]; at 100.0 µM,99% (active)
same,growth inhibition,[14]; at 1.2 µM,-3%
same,growth inhibition,[14]; at 3.7 µM,17%
same,growth inhibition,[14]; at 11.0 µM,20%
same,growth inhibition,[14]; at 33.0 µM,62%
same,growth inhibition,[14]; at 100.0 µM,98% (active)
same,growth inhibition,[2]; [15],44%
same,growth inhibition,[2]; [16],35%
same,growth inhibition,[2]; at 50.0 µM,39.4%
same,growth inhibition,[3]; at 1.2 µM,4%
same,growth inhibition,[3]; at 3.7 µM,13%
same,growth inhibition,[3]; at 11.0 µM,60%
same,growth inhibition,[3]; at 33.0 µM,93% (active)
same,growth inhibition,[3]; at 100.0 µM,98% (active)
